{"source": "paper PMC9911399", "about": "“Two distinct binding modes provide the RNA-binding protein RbFox with extraordinary sequence specificity”", "binders": {"B1": {"name": "AGAAAUU (DNA:RNA)", "RNA": "GGGAGACCGGAAUUCAGAUUGUCCAGAAAUUUUAAAUCCCGUCGUAGCCACCA", "DNA 1": "CAATCTGAATTCCGGTCTCCC", "DNA 2": "TGGTGGCTACGACGGGATT"}, "B2": {"name": "UCAAUAA (DNA:RNA)", "RNA": "B1 RNA with A25U, G26C, A29U, U30A, U31A", "DNA 1": "CAATCTGAATTCCGGTCTCCC", "DNA 2": "TGGTGGCTACGACGGGATT"}, "B3": {"name": "ACAGCAG (DNA:RNA)", "RNA": "B1 RNA with G26C, A28G, A29C, U30A, U31G", "DNA 1": "CAATCTGAATTCCGGTCTCCC", "DNA 2": "TGGTGGCTACGACGGGATT"}, "B4": {"name": "CUCGUGG (DNA:RNA)", "RNA": "GGGAGACCGGAAUUCAGAUUGUCCCUCGUGGUUAAAUCCCGUCGUAGCCACCA", "DNA 1": "CAATCTGAATTCCGGTCTCCC", "DNA 2": "TGGTGGCTACGACGGGATT"}, "B5": {"name": "UGGGCUU (DNA:RNA)", "RNA": "B1 RNA with A25U, A27G, A28G, A29C", "DNA 1": "CAATCTGAATTCCGGTCTCCC", "DNA 2": "TGGTGGCTACGACGGGATT"}, "B6": {"name": "CGGCUAG (DNA:RNA)", "RNA": "B4 RNA with U26G, C27G, G28C, G30A", "DNA 1": "CAATCTGAATTCCGGTCTCCC", "DNA 2": "TGGTGGCTACGACGGGATT"}, "B7": {"name": "GGGCUAG (DNA:RNA)", "RNA": "B4 RNA with C25G, U26G, C27G, G28C, G30A", "DNA 1": "CAATCTGAATTCCGGTCTCCC", "DNA 2": "TGGTGGCTACGACGGGATT"}, "B8": {"name": "GUCGGGC (DNA:RNA)", "RNA": "B4 RNA with C25G, U29G, G31C", "DNA 1": "CAATCTGAATTCCGGTCTCCC", "DNA 2": "TGGTGGCTACGACGGGATT"}, "B9": {"name": "GGGGCGC (DNA:RNA)", "RNA": "B4 RNA with C25G, U26G, C27G, U29C, G31C", "DNA 1": "CAATCTGAATTCCGGTCTCCC", "DNA 2": "TGGTGGCTACGACGGGATT"}, "B10": {"name": "GGGCUUG (DNA:RNA)", "RNA": "B1 RNA with A25G, A27G, A28C, A29U, U31G", "DNA 1": "CAATCTGAATTCCGGTCTCCC", "DNA 2": "TGGTGGCTACGACGGGATT"}, "B11": {"name": "CGGGCGC (DNA:RNA)", "RNA": "B4 RNA with U26G, C27G, U29C, G31C", "DNA 1": "CAATCTGAATTCCGGTCTCCC", "DNA 2": "TGGTGGCTACGACGGGATT"}, "B12": {"name": "GGCUAGU (DNA:RNA)", "RNA": "B1 RNA with A25G, A27C, A28U, U30G", "DNA 1": "CAATCTGAATTCCGGTCTCCC", "DNA 2": "TGGTGGCTACGACGGGATT"}, "B13": {"name": "CUGGGCU (DNA:RNA)", "RNA": "B4 RNA with C27G, U29G, G30C, G31U", "DNA 1": "CAATCTGAATTCCGGTCTCCC", "DNA 2": "TGGTGGCTACGACGGGATT"}, "B14": {"name": "GGGGGGC (DNA:RNA)", "RNA": "B4 RNA with C25G, U26G, C27G, U29G, G31C", "DNA 1": "CAATCTGAATTCCGGTCTCCC", "DNA 2": "TGGTGGCTACGACGGGATT"}, "B15": {"name": "GGGCGCU (DNA:RNA)", "RNA": "B1 RNA with A25G, A27G, A28C, A29G, U30C", "DNA 1": "CAATCTGAATTCCGGTCTCCC", "DNA 2": "TGGTGGCTACGACGGGATT"}, "B16": {"name": "UGGGGCU (DNA:RNA)", "RNA": "B1 RNA with A25U, A27G, A28G, A29G, U30C", "DNA 1": "CAATCTGAATTCCGGTCTCCC", "DNA 2": "TGGTGGCTACGACGGGATT"}}, "note": "Positions count from the first letter of the chain named. Whole data set: some 16,000 sequences, median “ka relative to ugcaugu” near 0.0091, cut for the highest 2% near 0.032. The entries come from a sample that favours the highest values as a whole.", "data": [{"molecular_target": "T1, RBFOX1 RRM (Homo sapiens, UniProt Q9NWB1 109-208)", "T1 sequence": "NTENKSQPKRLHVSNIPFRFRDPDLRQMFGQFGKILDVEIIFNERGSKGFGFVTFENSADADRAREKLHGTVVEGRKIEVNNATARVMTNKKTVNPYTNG", "assay": "EMSA; HiTS-Eq, 1 nM pool, 10 min; buffer printed only for the single-RNA assays: 10 mM Tris pH 7.5, 150 mM NaCl, 3.4 mM EDTA, 0.001% NP-40, 30 C", "conditions": "tags: His6 N-terminal (pET28a); label: 5' 32P", "outline": "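Purified wild-type or mutant RbFox RRM at increasing concentrations was equilibrated with 1 nM of 5′-radiolabelled RNA carrying 7 randomized nucleotides for 10 min in 50 µL. Unbound RNA was separated by 8% native PAGE and sequenced. Relative association constants came from read-count changes of each RNA species compared with the control reaction, normalised to the cognate motif.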", "values": [{"binder": "B1", "binding signal": "0.00368 KA relative to UGCAUGU"}, {"binder": "B2", "binding signal": "0.00079 KA relative to UGCAUGU"}, {"binder": "B3", "binding signal": "0.00511 KA relative to UGCAUGU"}, {"binder": "B4", "binding signal": "0.00654 KA relative to UGCAUGU"}, {"binder": "B5", "binding signal": "0.0356 KA relative to UGCAUGU"}, {"binder": "B6", "binding signal": "0.02 KA relative to UGCAUGU"}, {"binder": "B7", "binding signal": "0.0339 KA relative to UGCAUGU"}, {"binder": "B8", "binding signal": "0.0126 KA relative to UGCAUGU"}, {"binder": "B9", "binding signal": "0.0421 KA relative to UGCAUGU"}, {"binder": "B10", "binding signal": "0.0531 KA relative to UGCAUGU"}, {"binder": "B11", "binding signal": "0.0268 KA relative to UGCAUGU"}, {"binder": "B12", "binding signal": "0.0239 KA relative to UGCAUGU"}, {"binder": "B13", "binding signal": "0.0227 KA relative to UGCAUGU"}, {"binder": "B14", "binding signal": "0.0272 KA relative to UGCAUGU"}, {"binder": "B15", "binding signal": "0.0216 KA relative to UGCAUGU"}, {"binder": "B16", "binding signal": "0.0267 KA relative to UGCAUGU"}]}]}
